# Laboratory results from the supplement of paper PMC9262897, “Low-cost anti-mycobacterial drug discovery using engineered E. coli” (Nature Communications, 2022).
# Structures can show the parent of a compound that is named as a salt. ± gives the standard deviation of the averaged measurements.
# Columns and labels:
# Test in all cases: growth (OD600 after 10 h); higher = more growth (less inhibition)
# [1] = test system: E. coli TESEC Alr+ wild-type control; details: compound 0.1 mM; raw OD600 reference: median of DMSO wells 0.241, cell-free background 0.041
# Description: (§1)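 TESEC Mtb Alr E. coli, or the Alr+ wild-type control, in 384-well plates with Prestwick library compounds at 0.1 mM and 1% DMSO, across arabinose induction levels of 1E3 to 1E7 nM. Growth is read as OD600 after 10 h at 37 °C in triplicate biological replicates.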
# E. coli TESEC Mtb Alr [2] = details: compound 0.1 mM
# Description: as §1
# E. coli TESEC Mtb Asd = details: compound 0.1 mM
# Description: (§2)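 TESEC E. coli strains in which the native enzyme is deleted and replaced by arabinose-inducible Mtb Asd, DapB, CysH or TrpD, each grown in its selective medium. Strains were screened against the Prestwick library at 0.1 mM and 1% DMSO in 384-well format at low and high arabinose induction. Growth is read as OD600 after 10 h in triplicate.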
# E. coli TESEC Mtb DapB = details: compound 0.1 mM
# Description: as §2
# E. coli TESEC Mtb Alr [3] = details: compound 0.1 mM; remark: listed apart in the source
# Description: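 TESEC Mtb Alr E. coli (ΔaraC ΔtolC ΔentC Δalr ΔdadX, arabinose-inducible Mtb Alr) or the Alr+ wild-type control strain, grown in defined M9-fructose medium without D-alanine in 96-well plates with Prestwick library compounds at 0.1 mM and 1% DMSO. Low Alr induction is 0.1 µM arabinose and high induction is 10 mM arabinose.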
# [4] = arabinose 1000 nM, raw OD600 reference: median of DMSO wells 0.294, cell-free background 0.041
# [5] = arabinose 10000 nM, raw OD600 reference: median of DMSO wells 0.264, cell-free background 0.041
# [6] = arabinose 100000 nM, raw OD600 reference: median of DMSO wells 0.201, cell-free background 0.041
# [7] = arabinose 1000000 nM, raw OD600 reference: median of DMSO wells 0.193, cell-free background 0.041
# [8] = arabinose 10000000 nM, raw OD600 reference: median of DMSO wells 0.146, cell-free background 0.041
# [9] = arabinose induction (level): High, raw OD600 reference: median of DMSO wells 0.331, cell-free background 0.041
# [10] = arabinose induction (level): Low, raw OD600 reference: median of DMSO wells 0.417, cell-free background 0.041
# [11] = arabinose induction (level): High, raw OD600 reference: median of DMSO wells […], cell-free background 0.041
# [12] = arabinose induction (level): Low, raw OD600 reference: median of DMSO wells 0.227, cell-free background 0.041
# [13] = arabinose 100 nM, raw OD600 reference: median of DMSO wells 0.413, cell-free background 0.052
# [14] = arabinose 10000000 nM, raw OD600 reference: median of DMSO wells […], cell-free background 0.052
SMILES,growth [1],growth (E. coli TESEC Mtb Alr [2]; [4]),growth (E. coli TESEC Mtb Alr [2]; [5]),growth (E. coli TESEC Mtb Alr [2]; [6]),growth (E. coli TESEC Mtb Alr [2]; [7]),growth (E. coli TESEC Mtb Alr [2]; [8]),growth (E. coli TESEC Mtb Asd; [9]),growth (E. coli TESEC Mtb Asd; [10]),growth (E. coli TESEC Mtb DapB; [11]),growth (E. coli TESEC Mtb DapB; [12]),growth (E. coli TESEC Mtb Alr [3]; [13]),growth (E. coli TESEC Mtb Alr [3]; [14])
CC1CS(=O)(=O)CCN1/N=C/c1ccc([N+](=O)[O-])o1 (stereo not drawn) [Nifurtimox],0.04547 ± 0.00025,0.0539 ± 0.0037,0.04127 ± 0.00031,0.0564 ± 0.0035,0.0414 ± 0.00017,0.0554 ± 0.00081,0.212 ± 0.049,0.237 ± 0.017,0.188 ± 0.029,0.251 ± 0.019,0.0469 ± 0.00035,0.0644 ± 0.012
CN1CCN(CC(=O)N2c3ccccc3C(=O)Nc3cccnc32)CC1 [Pirenzepine dihydrochloride],0.242 ± 0.0032,0.269 ± 0.049,0.268 ± 0.013,0.193 ± 0.0071,0.177 ± 0.0037,0.148 ± 0.0028,0.28 ± 0.051,0.418 ± 0.034,0.19 ± 0.013,0.253 ± 0.038,0.4155 ± 0.0034,0.334 ± 0.019
COc1ncnc(NS(=O)(=O)c2ccc(N)cc2)c1OC [Sulfadoxine],0.2282 ± 0.0012,0.28 ± 0.0075,0.251 ± 0.0051,0.192 ± 0.021,0.174 ± 0.007,0.14 ± 0.0077,0.306 ± 0.058,0.382 ± 0.062,0.195 ± 0.0074,0.237 ± 0.0097,0.4331 ± 0.0033,0.306 ± 0.007
C[C@]12CCC(=O)C=C1C=C[C@@H]1[C@@H]2CC[C@@]2(C)[C@H]1CC[C@@]21CCC(=O)O1 [Canrenone],0.129 ± 0.0013,0.139 ± 0.0075,0.097 ± 0.0013,0.131 ± 0.0077,0.0738 ± 0.0044,0.126 ± 0.0083,0.217 ± 0.055,0.227 ± 0.042,0.139 ± 0.011,0.174 ± 0.0092,0.363 ± 0.0069,0.144 ± 0.031
CCOC(=O)c1ccc(OC(=O)CCCCCNC(=N)N)cc1 [Gabexate mesilate],0.15 ± 0.014,0.179 ± 0.0036,0.158 ± 0.0034,0.109 ± 0.0039,0.0891 ± 0.0033,0.14 ± 0.0019,0.135 ± 0.015,0.147 ± 0.017,0.177 ± 0.0061,0.16 ± 0.011,0.396 ± 0.013,0.123 ± 0.0081
CCOC(=O)c1ccc(N)cc1 [Benzocaine],0.249 ± 0.0072,0.324 ± 0.02,0.263 ± 0.0073,0.213 ± 0.011,0.182 ± 0.0029,0.1551 ± 0.0012,0.469 ± 0.013,0.453 ± 0.027,0.212 ± 0.013,0.24 ± 0.034,0.4093 ± 0.00068,0.323 ± 0.018
O=c1[nH]cc(F)c(=O)[nH]1 [5-fluorouracil],0.122 ± 0.0069,0.155 ± 0.012,0.148 ± 0.0051,0.0825 ± 0.0014,0.0827 ± 0.0053,0.08963 ± 0.00055,0.193 ± 0.013,0.238 ± 0.015,0.151 ± 0.011,0.142 ± 0.013,0.359 ± 0.041,0.134 ± 0.013
O=C(O)c1ccccc1C(=O)Nc1ccc(S(=O)(=O)Nc2nccs2)cc1 [Phthalylsulfathiazole],0.245 ± 0.0086,0.298 ± 0.011,0.266 ± 0.022,0.198 ± 0.02,0.184 ± 0.0082,0.166 ± 0.0046,0.468 ± 0.023,0.445 ± 0.036,0.212 ± 0.016,0.239 ± 0.01,0.405 ± 0.019,0.333 ± 0.0071
O=C(CCCN1CCC(O)(c2ccc(Cl)cc2)CC1)c1ccc(F)cc1 [Haloperidol],0.216 ± 0.0039,0.265 ± 0.012,0.273 ± 0.0054,0.192 ± 0.015,0.172 ± 0.0034,0.14 ± 0.0019,0.395 ± 0.047,0.452 ± 0.028,0.187 ± 0.0073,0.248 ± 0.034,0.4348 ± 0.0041,0.239 ± 0.012
Cc1c(NC(C)C)c(=O)n(-c2ccccc2)n1C [Isopyrin hydrochloride],0.2426 ± 0.0023,0.304 ± 0.017,0.265 ± 0.004,0.229 ± 0.0067,0.211 ± 0.0094,0.141 ± 0.0042,0.29 ± 0.04,0.429 ± 0.036,0.218 ± 0.019,0.268 ± 0.032,0.393 ± 0.0061,0.351 ± 0.016
CSc1nc2cc(Cl)c(Oc3cccc(Cl)c3Cl)cc2[nH]1 [Triclabendazole],0.0427 ± 0.0024,0.0531 ± 0.0014,0.0802 ± 0.002,0.0447 ± 0.0021,0.0733 ± 0.012,0.04873 ± 5.8e-05,0.0558 ± 0.0083,0.0583 ± 0.0045,0.0562 ± 0.0033,0.0542 ± 0.0043,0.0864 ± 0.011,0.137 ± 0.014
Cc1ccc(S(=O)(=O)NC(=O)NN2CCCCCC2)cc1 [Tolazamide],0.256 ± 0.0047,0.293 ± 0.0069,0.281 ± 0.005,0.249 ± 0.0083,0.186 ± 0.012,0.17 ± 0.0032,0.293 ± 0.026,0.414 ± 0.05,0.214 ± 0.0044,0.235 ± 0.015,0.398 ± 0.017,0.354 ± 0.014
Nc1c2ccccc2nc2ccccc12 [Aminacrine],0.0412 ± 0.0015,0.0397 ± 0.00091,0.0408 ± 0.0025,0.043 ± 0.0015,0.0398 ± 0.0011,0.0406 ± 0.00096,0.0581 ± 0.016,0.0513 ± 0.004,0.0484 ± 0.00044,0.0506 ± 0.005,0.15 ± 0.062,0.0885 ± 0.027
CC(C)(O/N=C(\C(=O)N[C@@H]1C(=O)N2C(C(=O)[O-])=C(C[n+]3ccccc3)CS[C@H]12)c1csc(N)n1)C(=O)O [Ceftazidime pentahydrate],0.0434 ± 0.00087,0.0435 ± 0.0041,0.0396 ± 0.0004,0.0423 ± 0.0036,0.0575 ± 0.00086,0.0674 ± 0.0023,0.113 ± 0.0029,0.0679 ± 0.011,0.167 ± 0.072,0.0547 ± 0.0049,0.0467 ± 0.002,0.0727 ± 0.0092
